Assay [1] can be described thus: BSK_CASM3C_SRB: Viability Assessment in the BioMAP Diversity Plus: CASM3C Assay (AID 2283050).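 Also: total protein by SRB staining as cytotoxicity measure in parallel cultures; cells exposed to compound for 24 h.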 The settings on record: primary human coronary artery smooth muscle cells.
Read-out in assay [2]: Thrombomodulin, THBD (gene 7056)
Nature of the assay: BSK_CASM3C_Thrombomodulin: BioMAP Diversity Plus: CASM3C Assay for Thrombomodulin Biomarker Activity (AID 2283051).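 Also: thrombomodulin protein level measured by ELISA 24 h after dosing.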 The settings on record: primary human coronary artery smooth muscle cells; actives raise or lower the signal.

Read-out in assay [3]: Tissue Factor, F3 (gene 2152)
Nature of the assay: BSK_CASM3C_TissueFactor: BioMAP Diversity Plus: CASM3C Assay for Tissue Factor Biomarker Activity (AID 2283052).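 Also: cell surface tissue factor protein level read by ELISA.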 The settings on record: primary human coronary artery smooth muscle cells; actives raise or lower the signal.

Read-out in assay [4]: Interferon-gamma inducible Protein 10 (IP10), CXCL10 (gene 3627)
The experiment in a line: BSK_hDFCGF_IP10: BioMAP Diversity Plus: hDFCGF Assay for Interferon-gamma inducible Protein 10 (IP10) Biomarker Activity (AID 2283053). The settings on record: primary human foreskin fibroblasts; actives raise or lower the signal. In outline: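 IP-10 levels, quantified by ELISA, are taken from human foreskin fibroblast cultures 24 h after chemical treatment, with DMSO serving as negative control and baseline for bidirectional analysis.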

Read-out in assay [5]: Urokinase-type plasminogen activator receptor (uPAR), PLAUR (gene 5329)
Nature of the assay: BSK_CASM3C_uPAR: BioMAP Diversity Plus: CASM3C Assay for Urokinase-type plasminogen activator receptor (uPAR) Biomarker Activity (AID 2283054).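 Also: cell-surface uPAR protein level quantified by ELISA.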 The settings on record: primary human coronary artery smooth muscle cells; actives raise or lower the signal.

Read-out in assay [6]: Vascular cell adhesion molecule 1 (VCAM1), VCAM1 (gene 7412)
Nature of the assay: BSK_CASM3C_VCAM1: BioMAP Diversity Plus: CASM3C Assay for Vascular cell adhesion molecule 1 (VCAM1) Biomarker Activity (AID 2283055).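 Also: VCAM-1 protein level quantified by ELISA on the cells.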 The settings on record: primary human coronary artery smooth muscle cells; actives raise or lower the signal.

Read-out in assay [7]: Collagen III, COL3A1 (gene 1281)
Nature of the assay: BSK_hDFCGF_CollagenIII: BioMAP Diversity Plus: hDFCGF Assay for Collagen III Biomarker Activity (AID 2283056). The settings on record: primary human foreskin fibroblasts; actives raise or lower the signal. In outline:
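Response relative to DMSO, fitted in both directions, reflects ELISA-measured collagen III in human primary skin fibroblasts 24 h after compound addition.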

Read-out in assay [8]: Epidermal growth factor receptor (EGFR), EGFR (gene 1956)
Nature of the assay: BSK_hDFCGF_EGFR: BioMAP Diversity Plus: hDFCGF Assay for Epidermal growth factor receptor (EGFR) Biomarker Activity (AID 2283057). The settings on record: primary human foreskin fibroblasts; actives raise or lower the signal. In outline: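 Measured by ELISA: EGFR levels on primary human foreskin fibroblasts 24 h after chemical treatment, analysed relative to DMSO with bidirectional fitting.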

Read-out in assay [9]: Interleukin-8 (IL8), CXCL8 (gene 3576)
The experiment in a line: BSK_hDFCGF_IL8: BioMAP Diversity Plus: hDFCGF Assay for Interleukin-8 (IL8) Biomarker Activity (AID 2283058). The settings on record: primary human foreskin fibroblasts; actives raise or lower the signal. Summed up:
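Fibroblast monolayers (human foreskin, hDFCGF) received test chemical for 24 h before ELISA detection of IL-8; either increases or decreases relative to DMSO count as activity.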

Assay [10] in a line: BSK_hDFCGF_Proliferation: Cell Proliferation Assessment in the BioMAP Diversity Plus: hDFCGF Assay (AID 2283059).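 Also: curves fitted for both rise and fall of signal versus DMSO baseline.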 The settings on record: primary human foreskin fibroblasts. Summed up: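 Steps: dose primary human dermal fibroblasts (foreskin); […] fix in 10% TCA; stain with 0.1% SRB; read 560 nm; fit gain or loss of signal against DMSO.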

The text below walks through data of PubChem BioAssay (EPA / NIEHS).

SMILES strings stand for the structures. Several values for one entry are separate records, joined by “and”; a condition that tells them apart may be missing. Equal values may be shown once. Where a structure was tested more than once in an assay, its records may differ in their call. Activity calls are given as the source filed them. The calls were made as follows: active = hit-call score of the fitted dose curve at least 0.9, where 1 is the maximum; inactive = score below 0.9.

The term AC50 denotes the midpoint of the concentration-response curve, whichever way the signal moves.

`O=C(O)C(F)(OC(F)(F)C(F)(OC(F)(F)C(F)(OC(F)(F)C(F)(F)C(F)(F)F)C(F)(F)F)C(F)(F)F)C(F)(F)F` (centres undefined): the result in [1], in assay [2], in assay [3], in assay [4], in assay [5] and in [6] was inactive. For the same molecule, the result in [7], in assay [8], in [9] and in assay [10] was inactive.
Regarding `CCCCNc1ccccc1`, the outcome in assay [1], in [2], in assay [3], in assay [4], in [5] and in assay [6] was inactive. Also, the result in assay [7], in [8], in assay [9] and in assay [10] was inactive.
On to `FC(F)(F)C(F)(F)C(F)(F)C(F)(F)CCI`, for which the outcome in assay [1], in assay [2], in assay [3], in assay [4], in [5] and in assay [6] was inactive. The result in assay [7], in assay [8], in assay [9] and in assay [10] was inactive.
For `N=C(N)C(F)(F)C(F)(F)C(F)(F)C(F)(F)C(F)(F)C(F)(F)C(F)(F)F`, the result in assay [1], in [2], in assay [3], in assay [5], in [6] and in assay [8] was inactive. Moreover, the outcome in assay [9] was inactive. In addition, the AC50 in assay [4] is 42.9 µM (active) and 50.1 µM (active); in assay [7] it was 10.9 µM (active) and 10.7 µM (active); in [8], 53.9 µM (active); in [10] it was 39.7 µM (active) and 54.7 µM (active).
With `CC(CCl)OP(=O)(OC(C)CCl)OC(C)CCl` (centres undefined), the result in [1], in assay [2], in assay [3], in [4], in assay [5] and in assay [6] was inactive. Moreover, the outcome in assay [7], in assay [8], in assay [9] and in assay [10] was inactive.
For `O=C(O)C(F)(F)C(F)(F)C(F)(F)C(F)(F)C(F)(F)C(F)(F)C(F)(F)C(F)(F)C(F)(F)C(F)(F)C(F)(F)C(F)(F)F`, the outcome in [1], in assay [2], in assay [3], in assay [5], in assay [8] and in assay [9] was inactive. In [10], the outcome was inactive. The AC50 in assay [2] was 13.3 µM (active); in assay [4], 1.86 µM (active) and 1.07 µM (active); in assay [6], 7.09 µM (active) and 4.44 µM (active); in [7] it was 2.45 µM (active) and 896 nM (active); in assay [10], 2.47 µM (active).
Take `CC(=O)Nc1ccc(N=Nc2cc(C)ccc2O)cc1`: the outcome in assay [1], in assay [2], in assay [3], in [5], in assay [7] and in [9] was inactive. Also, the figures for the AC50 in [4], in assay [6] and in assay [10] were 34.1 µM (active), 9.54 µM (active) and 20 µM (active), respectively.
As for `O=C(O)C(F)(F)C(F)(F)C(F)(F)C(F)(F)F`, the outcome in assay [1], in assay [2], in assay [3], in assay [4], in assay [5] and in [6] was inactive. Further, the result in assay [7], in assay [9] and in [10] was inactive.
On to `O=C(O)C=C(C(F)(F)F)C(F)(F)F`, for which the outcome in assay [1], in [2], in assay [3], in assay [4], in assay [5] and in assay [7] was inactive. Further, the outcome in [8], in [9] and in assay [10] was inactive. The AC50 was 12.5 µM (active) and 5.23 µM (active) in assay [6]; 21.9 µM (active) in assay [10].
With `OCC(F)(F)C(F)(F)C(F)(F)C(F)(F)C(F)(F)C(F)F`, the outcome in assay [1], in assay [2], in assay [3], in assay [4], in assay [5] and in assay [6] was inactive. In addition, the result in [7], in assay [8], in [9] and in [10] was inactive.
On to `FC(F)(Br)C(F)(F)C(F)(F)C(F)(F)C(F)(F)C(F)(F)Br`, for which the result in assay [1], in assay [2], in assay [3], in assay [4], in assay [5] and in assay [6] was inactive. The result in [7], in assay [9] and in [10] was inactive.
Regarding `O=C(O)C(F)(F)C(F)(F)OC(F)(F)F`, the result in assay [1], in assay [2], in assay [3], in assay [4], in assay [5] and in assay [6] was inactive. In addition, the result in assay [7], in assay [9] and in [10] was inactive.
`O=S(=O)(O)C(F)(F)C(F)(F)C(F)(F)C(F)(F)C(F)(F)C(F)(F)C(F)(F)F`: the outcome in assay [1], in [2], in assay [3], in assay [4], in assay [5] and in assay [6] was inactive. Also, the outcome in assay [7], in [9] and in assay [10] was inactive.
As to `C=C(C)C(=O)OCC(F)(F)C(F)(F)C(F)(F)F`, the result in assay [1], in assay [2], in assay [3], in [4], in assay [5] and in [6] was inactive. Moreover, the outcome in assay [7], in assay [8], in [9] and in [10] was inactive.
Consider `CC(C)(C)C(=O)CC(=O)C(F)(F)C(F)(F)C(F)(F)F`, for which the outcome in [1], in [2], in assay [3], in assay [4], in [5] and in assay [6] was inactive. Further, the result in [7], in assay [8], in assay [9] and in assay [10] was inactive.
In the case of `O=C(O)C(F)(OC(F)(F)C(F)(OC(F)(F)C(F)(F)C(F)(F)F)C(F)(F)F)C(F)(F)F` (centres undefined), the outcome in assay [1], in assay [2], in assay [3], in assay [4], in assay [5] and in assay [6] was inactive. Moreover, the outcome in assay [7], in assay [9] and in assay [10] was inactive.
Take `Cc1ccc(S(=O)(=O)OCC(F)(F)C(F)(F)C(F)(F)C(F)(F)C(F)(F)C(F)F)cc1`: the result in [1], in assay [2], in assay [3], in [4], in [5] and in [6] was inactive. Moreover, the outcome in assay [7], in assay [9] and in assay [10] was inactive.
Take `FC(F)(F)C(F)(F)C(F)(F)N(C(F)(F)C(F)(F)C(F)(F)F)C(F)(F)C(F)(F)C(F)(F)F`: the result in assay [1], in assay [2], in [3], in assay [4], in assay [5] and in [6] was inactive. In addition, the outcome in assay [7], in assay [9] and in [10] was inactive.
In the case of `C#C[C@]1(O)CC[C@H]2[C@@H]3CCc4cc(OC)ccc4[C@H]3CC[C@@]21C`, the outcome in assay [1], in assay [2], in [4], in assay [5], in assay [6] and in assay [9] was inactive. For the same molecule, the values for the AC50 in assay [3], in assay [7] and in assay [10] were 0.016 µM (active), 3.48 nM (active) and 4.67 µM (active), respectively.
`CCCCCCCOC(=O)c1ccccc1C(=O)OCCCCCCC`: the outcome in assay [1], in assay [2], in assay [3], in assay [4], in [5] and in assay [6] was inactive. The outcome in assay [7], in assay [9] and in assay [10] was inactive.
